From PubChem
The list is not random: actives were taken first. Their share in the collection is about 6.8%.
PMK inhibit – blocks S. pneumoniae phosphomevalonate kinase; purified PMK, PK/LDH-coupled NADH absorbance 340 nm; inhibition, % at 10 µM; hit rate 0.49% among 65,000; AID 539;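 active means top-ranked compounds by inhibition in the single 10 µM screen, taking a fixed number of the strongest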;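 further: 0% = full reaction with DMSO carrier and 100% = background rate without enzyme reaction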
A340 absorber – compound absorbs light at 340 nm; compound absorbance at 340 nm, fold over control; fold change at 10 µM; 65,000 tested, under 10 active;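 active means at 10 µM dose, initial 340 nm absorbance at least 2 fold that of control wells; inactive means change under 2 fold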;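 further: initial absorbance extrapolated from kinetic A340 decline of NADH oxidation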
NADH coupling – inhibition of NAD/NADH coupling enzymes, library profiling. coupled PK/LDH NADH assays, four targets. IC50, µM (top dose mostly 10 µM), for the others: at the highest dose inhibition. hit rate 0.02% among 65,000. AID 774;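 active means single-dose screening hits from any of four coupled enzyme assays that gave an IC50 when retested across doses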;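 further: the DPM-DC format reads NADH fluorescence rather than 340 nm absorbance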
DPM-DC inhibit – inhibitors of Streptococcus pneumoniae diphosphomevalonate decarboxylase; purified DPM-DC, PK/LDH coupled NADH fluorescence; calls only at 10 µM; hit rate 0.49% among 65,000; AID 556;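 active means the 320 compounds with the highest percent inhibition in the single-dose primary screen, excluding strongly autofluorescent ones, cut at about 32% in these data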;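 further: kinetic rate of NADH fluorescence loss reporting ADP formed by the decarboxylase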
Spn MK inh – inhibitors of Streptococcus pneumoniae mevalonate kinase. hit rate 0.48% among 65,000. purified MK, PK/LDH-coupled NADH absorbance 340 nm. inhibition, % at 10 µM;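 active means ranked among the strongest by inhibition in the single 10 µM screen, a fixed top-ranked set picked for dose follow-up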
Fluor 339 460 – intrinsic fluorescence of library compounds, ex339/em460 – biochemical, MLSMR library, data from DPM-DC assay, artefact control, profiling panel. AID 709. fluorescence fold increase at 10 µM. hit rate 5.5% among 65,000. compound autofluorescence, ex339/em460 nm, NADH buffer; active compounds read high; 1 = no-compound wells, NADH background;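 active means at 10 µM, mean starting fluorescence two-fold or more over control wells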;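 further: signal is the first read of a kinetic run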
* marks the source's active call; other numbers are inactive results; i = inactive; . = no result shown; + = active, no number.

SMILES	PMK inhibit	A340 absorber	NADH coupling	DPM-DC inhibit	Spn MK inh	Fluor 339 460
O=c1[nH]c(NCCCO)nc2c1C1(CCCC1)Cc1ccccc1-2	13	1.1	11%	.	8	2.1*
CCOC(=O)c1c(NC(=O)COC)sc2c1CCCC2	0	1.1	3%	i	9	1.2
CN(C(=O)COC(=O)COc1ccccc1F)C1CCS(=O)(=O)C1 (centres undefined)	19	0.98	6%	i	0	1.1
O=C(O)c1cc(-c2ccccc2)nc2ccccc12	1	1	2%	i	4	1
CS(=O)(=O)N1CCCC(C(=O)NCCCN2CCc3ccccc3C2)C1 (centres undefined)	18	0.98	4%	i	0	1
Cc1nn(-c2ccccc2)c2nc(-c3ccncc3)cc(C(=O)NCc3ccco3)c12	14	1.1	11%	i	0	1.8
CCOc1cc2[nH]c(=O)n(CC3CCC(C(=O)NC4CCCCC4)CC3)c(=O)c2cc1OCC (centres undefined)	6	1.1	5%	i	9	1.3
N#Cc1cc(N)c(Nc2ccccc2)cc1C#N	10	1.1	14%	i	0	3.5*
Cc1sc2ncnc(Oc3ccc(-n4ccnc4)cc3)c2c1C	8	1	3%	i	7	1
C=CCN(CC=C)c1nc2ccccc2nc1C(C#N)C(=O)OCCOC (centres undefined)	7	1	10%	i	5	2.2*
CCOC(=O)Nc1c(C(=O)OC)[nH]c2cccc(OC)c12	12	1	5%	i	6	1.9
CCOC(=O)Cc1c(C)c2c(O)cc(O)cc2oc1=O	0	1.1	4%	.	5	2.4*
O=C(CCc1nc(-c2ccccc2F)no1)NCCN1CCc2ccccc2C1	14	1	26%	+	0	0.39
CCOc1ccc(-c2cc3nc(C4CCN(C(=O)OC(C)(C)C)CC4)c(C(=O)O)cn3n2)cc1	17	1.1	9%	.	0	4.4*
CS(=O)(=O)Nc1ccccc1C(=O)NCc1ccco1	0	1	5%	.	9	3.9*
Nc1c(C(=O)NC2CCCC2)c2nc3ccccc3nc2n1/N=C/c1cccnc1	0	1.2	15%	+	0	3.2*
COc1ccc(-c2noc(-c3ccccc3F)n2)cc1	8	1	5%	i	4	1.1
CCOC(=O)c1c(C2COc3ccccc3O2)csc1NC(=O)c1ccco1 (centres undefined)	4	1.1	11%	i	28	3.2*
O=C(CCc1nc(-c2ccccc2F)no1)NCCc1ccccc1Cl	16	1	5%	i	0	1.1
CCOC(=O)c1cccc(S(=O)(=O)N(CCO)Cc2cc3cc(OC)c(OC)cc3[nH]c2=O)c1	9	1	3%	i	0	1.3
CCOc1ccc(S(=O)(=O)Nc2ccccc2SC)c2cccnc12	0	1.1	1%	i	3	1.2
COc1ccc(-c2ccc(-c3noc(C)n3)c(OC)n2)cc1	9	1.2	7%	.	5	3.8*
CCOC(=O)c1cnn2c(C(F)F)cc(C3CC3)nc12	7	1.1	10%	i	2	1.8
Cc1ccnc(N2CCC(C(=O)Nc3ccc(Oc4ccccc4)cc3)CC2)n1	29*	1	10%	i	0	1.2
N/C(CCN1CCCCC1)=N/O	7	0.99	5%	i	8	1
SMILES	PMK inhibit	A340 absorber	NADH coupling	DPM-DC inhibit	Spn MK inh	Fluor 339 460
CCN(CC)C(=O)C1CCCN(Cc2ccc(OC)c(C)c2C)C1 (centres undefined)	0	1.1	19%	i	56*	1.2
COC(=O)C1=C(C)NC(C)=C(C(=O)OC)C1c1ccc(NC(C)=O)cc1	9	1.1	11%	i	1	2.1*
Cc1cccc2cc(CN(CCN3CCOCC3)C(=O)Nc3ccccc3F)c(=O)[nH]c12	0	1	0%	i	0	1.3
CCc1ccccc1NC(=O)CSC1=C(C#N)C(c2ccc3c(c2)OCO3)C2=C(CCCC2=O)N1 (centres undefined)	4	1.1	4%	i	8	1.2
COc1ccccc1CNc1ncnc2nc[nH]c12	6	1	23%	+	12	1.2
Cc1ccc(C)c(NC(=O)C2CC(O)CN2C(=O)OC(C)(C)C)c1 (centres undefined)	18	0.99	7%	i	2	1
COCCn1c(=N)c(C(=O)NCc2ccco2)cc2c(=O)n3ccccc3nc21	10	1	14%	i	4	3*
CCC(=O)N(Cc1ccco1)c1nc(-c2ccccc2)cs1	27*	1	9%	i	0	1
O=C(NCc1ccco1)c1cc2ccccc2o1	0	1	0%	i	0	1
C=CCNC(=O)C1CC(=O)N(c2ccc(OCC(=O)NCc3ccccc3)cc2)C1 (centres undefined)	4	1	4%	i	9	1.1
c1ccc2[nH]c(-c3cscn3)nc2c1	3	0.97	2%	i	4	0.99
C1CCC(C(CC2CCCCN2)C2CCCCC2)CC1 (centres undefined)	8	0.97	3%	i	1	1
COCCNC(=O)C(c1ccc(C)o1)N(C(=O)c1snc(C(N)=O)c1N)c1cccc(C)c1 (centres undefined)	16	1	15%	i	7	2.5*
COCCn1cc(C(=O)N2CCC(C)CC2)c2c3ccccc3n(C)c2c1=O	9	1.1	9%	.	8	4.8*
Cc1ccc2c(c1)c1cccc3c1n2CCN3CCC(N)=O	14	1.1	11%	.	7	2.2*
COc1ccc(OC)c(N(CC(=O)Nc2ccc3c(c2)OCCO3)S(C)(=O)=O)c1	9	1	6%	i	10	1.1
Cc1cccc(S(=O)(=O)c2c(N)n(/N=C/c3ccco3)c3nc4ccccc4nc23)c1	13	1.1	10%	i	17	3.1*
COc1cc2c(cc1OC)C(C(=O)Nc1ccc3c(c1)OCCO3)C(c1cccnc1)N(C)C2=O (centres undefined)	0	1	5%	i	16	1.1
CCC(C)(C)n1nnnc1CN(Cc1ccco1)Cc1cc2cc3c(cc2[nH]c1=O)OCO3	8	1.1	8%	.	7	3.5*
COc1ccccc1CN(Cc1cc2cc(C)cc(C)c2[nH]c1=O)Cc1nnnn1CC1CCCO1 (centres undefined)	26*	1	9%	i	0	1.3
COc1ccc(-c2nnc(NC(=O)c3ccc(S(=O)(=O)N4CCc5ccccc5C4)cc3)o2)cc1	3	1.1	9%	i	0	3.1*
CSc1nc(NC(C)(C)C)nc(Oc2ccc(=O)[nH]n2)n1	9	0.98	2%	i	6	1
CCc1cc(=O)oc2cc(OC(C)C(=O)O)c(Cl)cc12 (centres undefined)	13	1.1	14%	i	8	2.9*
Cc1ccccc1Cn1cc(NC(=O)c2cc3nc(-c4ccco4)cc(C(F)(F)F)n3n2)cn1	14	1.1	23%	+	13	3*
Cn1c(-c2ccc(N)cc2)nc2ccccc21	17	1	18%	+	5	3.9*
